Test results from publication PMC4336329 (PLoS ONE, 2015).
Out of some 310,000 compounds screened, about 14,000 (4.5%) showed an effect of 50% or more. Effects have a minus sign here. The list comes from a sample in which strong results are over-represented; it also holds similar structures and randomly drawn compounds.

These molecules were tested against human ether-à-go-go-related gene (hERG) potassium channel (human, UniProt Q12809) (assay: primary screen, population patch clamp on CHO cells stably expressing hERG; higher = less effect of the substance).
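Also: peak tail current of the secondary pulse compared with the same well before compound.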

human ether-à-go-go-related gene (hERG) potassium channel, sequence (Q12809 whole entry, looked up): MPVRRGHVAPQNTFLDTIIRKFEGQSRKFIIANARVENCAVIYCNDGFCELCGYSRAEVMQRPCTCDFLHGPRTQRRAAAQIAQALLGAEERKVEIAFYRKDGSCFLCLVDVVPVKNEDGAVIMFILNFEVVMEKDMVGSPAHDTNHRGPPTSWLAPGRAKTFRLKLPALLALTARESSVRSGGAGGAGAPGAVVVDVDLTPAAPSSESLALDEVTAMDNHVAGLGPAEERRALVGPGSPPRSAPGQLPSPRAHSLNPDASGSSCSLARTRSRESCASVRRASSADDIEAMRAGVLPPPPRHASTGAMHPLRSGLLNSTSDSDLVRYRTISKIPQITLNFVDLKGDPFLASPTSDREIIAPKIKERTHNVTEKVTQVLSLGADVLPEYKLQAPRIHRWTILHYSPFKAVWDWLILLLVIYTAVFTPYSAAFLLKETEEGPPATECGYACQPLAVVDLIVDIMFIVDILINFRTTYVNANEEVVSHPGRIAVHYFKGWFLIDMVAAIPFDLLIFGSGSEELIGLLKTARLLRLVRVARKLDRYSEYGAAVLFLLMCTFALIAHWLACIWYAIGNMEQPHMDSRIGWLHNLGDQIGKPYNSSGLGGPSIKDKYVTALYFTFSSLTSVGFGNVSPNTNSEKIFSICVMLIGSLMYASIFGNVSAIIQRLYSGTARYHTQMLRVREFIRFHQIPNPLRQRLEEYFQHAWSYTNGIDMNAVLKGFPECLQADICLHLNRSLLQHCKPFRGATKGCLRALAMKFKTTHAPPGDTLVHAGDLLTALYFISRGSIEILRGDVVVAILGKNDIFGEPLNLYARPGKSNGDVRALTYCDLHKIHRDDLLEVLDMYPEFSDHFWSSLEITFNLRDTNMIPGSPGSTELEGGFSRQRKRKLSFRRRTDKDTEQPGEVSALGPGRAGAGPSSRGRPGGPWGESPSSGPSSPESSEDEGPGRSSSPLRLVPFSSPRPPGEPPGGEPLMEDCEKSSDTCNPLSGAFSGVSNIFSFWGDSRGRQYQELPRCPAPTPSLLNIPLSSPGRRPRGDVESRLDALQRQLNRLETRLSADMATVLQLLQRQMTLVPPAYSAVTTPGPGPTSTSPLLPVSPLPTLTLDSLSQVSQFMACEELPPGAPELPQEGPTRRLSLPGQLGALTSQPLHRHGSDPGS

SMILES | hERG current change (%, negative = inhibition) at 10uM [%]
COc1cccc(CN2CCCC(C(=O)c3ccc4c(c3)OCO4)C2)c1O (centres unmarked) | -65.5
CC(=O)C(C)Oc1ccc2c3c(c(=O)oc2c1)CCCCC3 (centres unmarked) | 2.1
CC1CCCCN1CCCn1c(=S)[nH]c2ccccc2c1=O (centres unmarked) | -46.4
CC1=N/C(=C/c2cc(Br)cc(Br)c2O)C(=O)O1 | 17
O=C(C1CCN(c2nc(-c3ccccc3)nc3c2CCC3)CC1)N1CCCC1 | -35.8
COc1ccccc1CCNC(=O)c1ccc2nc[nH]c2c1 | 3.97
CC1=C(C(=O)N2CCOCC2)C(c2c(C)cc(C)cc2C)NC(=S)N1 (centres unmarked) | 10.5
CCCc1cc(-n2ccnc2C)n2c(nc3ccccc32)c1C#N | 0.616
O=C(CN1CCOCC1)N/N=C/c1ccc(-c2ccc(Br)cc2)o1 | -67.1
O=[N+]([O-])c1cccc(S(=O)(=O)N/N=C/c2ccc(O)cc2)c1 | 1.14
O=C(Nc1cccc2[nH]ncc12)c1ccc(F)cc1 | -17.4
CCOc1ccc(OCCCC(=O)Nc2nc3ccccc3[nH]2)cc1 | 12
CCCCCc1cc(=O)oc2c(C(CCN3CCCC(C)C3)c3ccc(OC)cc3)c(OC)cc(OC)c12 (centres unmarked) | -27.8
COc1ccc(OC)c(C(c2nnnn2Cc2ccccc2)N2CCN(C3CCCCC3)CC2)c1.Cl (centres unmarked) | -53.9
COc1ccc2cc(C(=O)/C=C/c3cc(OC)c(O)c(OC)c3)ccc2c1 | 8.79
Cc1ccc2cc(CN(CCN3CCCC3)C(=O)Nc3ccccc3)c(=O)[nH]c2c1C | -57.8
Cc1ccc(Cn2nc(C)c(NC(=O)CSc3nc4c(c(C(F)(F)F)n3)CCc3ccccc3-4)c2C)cc1 | 13.1
Cc1ccc(C(=O)CSc2nnc(-c3cccnc3)n2N)cc1 | -15.2
Cc1nonc1OCCNc1ccc([N+](=O)[O-])cc1[N+](=O)[O-] | -54.7
Fc1ccc(NC(=S)NC2CCN(Cc3ccccc3)CC2)cc1 | -30
CCCN(CCC)Cc1cc2ccccc2c2c1COC2 | -29
CC(=O)N1CC(C)Oc2ccc(S(=O)(=O)Nc3ccc(Cl)cn3)cc21 (centres unmarked) | 3.04
O=C(COC(=O)Cc1ccccc1[N+](=O)[O-])NCC1CCCCC1 | 0.647
COc1ccccc1Nc1nc(-c2ccccc2)nc2ccccc12 | 23.5
CC(CSc1nnnn1-c1ccccc1)Cn1c(N2CCCC2)nc2c1c(=O)[nH]c(=O)n2C (centres unmarked) | -45.1
CC(C)N1CCN(Cc2nc3ccccc3s2)CC1CCO (centres unmarked) | -37.6
